Our source for the inhibition values is PubChem BioAssay AID1445 (SRMLSC, 2008).

Molecules are shown by their SMILES. Where “and” joins values, the source holds several entries; their conditions need not be identical. Equal values may be shown once. The campaign covered roughly 220,000 compounds. About 910 (0.41%) were called active.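 How the source made its calls: active means primary inhibition above the hit cutoff, then over 50% inhibition at one or more dose response concentrations (cut at about 23% in these data, passing the limit was not always enough); inconclusive means conflicting primary data, or primary hits not chosen for dose response; inactive means low primary inhibition, or under 50% at every dose.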 Only a selection was taken, and actives are over-represented in it overall. Entries with a potency or affinity are not part of this list. More than one record can exist for a structure, and the calls need not agree.

In the assay the target is Aminopeptidase N (Plasmodium falciparum (isolate 3D7)) (UniProt O96935). Description: P. falciparum M1AAP inhibitors, biochemical, fluorogenic H-Leu-NHMec substrate, 1536-well (AID 1445).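 Further: plate controls were DMSO full reaction for no effect and no enzyme background for full effect.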 Particulars: recombinant M1AAP, H-Leu-NHMec fluorogenic kinetic assay; at 30 µM, stronger effect = higher value unless noted.
Chain of Aminopeptidase N (Plasmodium falciparum (isolate 3D7)) (O96935 whole entry, looked up): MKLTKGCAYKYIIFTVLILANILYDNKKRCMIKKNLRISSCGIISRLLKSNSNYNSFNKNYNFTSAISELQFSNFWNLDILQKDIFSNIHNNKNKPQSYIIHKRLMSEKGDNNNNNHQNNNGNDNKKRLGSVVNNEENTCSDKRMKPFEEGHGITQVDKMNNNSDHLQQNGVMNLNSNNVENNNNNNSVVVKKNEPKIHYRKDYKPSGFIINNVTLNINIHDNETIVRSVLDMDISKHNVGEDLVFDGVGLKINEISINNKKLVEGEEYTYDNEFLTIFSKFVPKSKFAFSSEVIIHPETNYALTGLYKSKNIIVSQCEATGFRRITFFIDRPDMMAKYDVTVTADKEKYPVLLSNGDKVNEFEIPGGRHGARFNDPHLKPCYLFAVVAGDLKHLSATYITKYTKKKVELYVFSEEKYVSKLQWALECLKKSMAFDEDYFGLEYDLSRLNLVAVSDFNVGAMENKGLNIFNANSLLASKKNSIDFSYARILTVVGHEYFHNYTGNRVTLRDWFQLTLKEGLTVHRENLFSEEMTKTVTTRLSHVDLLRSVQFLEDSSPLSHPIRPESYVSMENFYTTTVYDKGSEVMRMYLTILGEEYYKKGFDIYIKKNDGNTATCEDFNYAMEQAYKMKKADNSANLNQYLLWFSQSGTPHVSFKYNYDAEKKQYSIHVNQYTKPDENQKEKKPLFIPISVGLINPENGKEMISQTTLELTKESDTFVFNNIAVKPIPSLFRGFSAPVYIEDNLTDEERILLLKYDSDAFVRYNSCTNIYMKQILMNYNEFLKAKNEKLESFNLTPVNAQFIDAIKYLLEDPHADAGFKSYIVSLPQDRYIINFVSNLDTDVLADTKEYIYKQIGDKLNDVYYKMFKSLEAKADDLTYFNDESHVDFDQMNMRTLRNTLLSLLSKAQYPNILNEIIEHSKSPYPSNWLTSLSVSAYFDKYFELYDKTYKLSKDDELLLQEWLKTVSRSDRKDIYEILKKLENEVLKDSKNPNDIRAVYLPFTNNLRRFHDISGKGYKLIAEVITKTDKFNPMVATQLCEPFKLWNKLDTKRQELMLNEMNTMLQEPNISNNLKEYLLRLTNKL
One may read the inhibition as the change of the read-out against control, counted positive when it falls. As to `CCOC(=O)COc1ccc2ccccc2c1/C=C/[N+](=O)[O-]`, the inhibition was 4.98% (inactive). Then `O=c1c2ccccc2nc(SCc2cn3ccsc3n2)n1-c1ccc(F)cc1`, with -8.24% (inactive). Then `CCCCN(C)C1=Nc2cccc3cccc1c23`, with 26.3% (active). Then `O=C(COc1ncnc2ccccc12)N1CCN(S(=O)(=O)c2ccc(Cl)cc2)CC1`, with -2.49% (inactive). Consider `COc1ccc(/C(N)=N/OC(=O)c2ccc3c(c2)OCO3)cc1OC`, for which the inhibition is 1.74% (inactive). Then `O=C(c1c(Cl)cccc1Cl)N1CCCCCC1`, with 4.43% (inactive); and `Cc1ccc(-c2nc(CN3CCN(c4cnccn4)CC3)c(C)o2)o1`, with 5.52% (inactive). Turning to `Cc1cccc2cc(COC(=O)c3cccc([N+](=O)[O-])c3)c(=O)[nH]c12`, the inhibition was 3.82% (inactive). Then `COc1ccc(/C=N/NC(=O)CC(=O)N/N=C/c2ccc(OC)cc2)cc1`, with 5.03% (inactive); and `CC(c1ccccc1)N1C(=O)/C(=C/c2ccncc2)SC1=S` (centres undefined), with -2.44% (inactive); and `CCN(CC)Cc1ccc(NC(=O)c2sc3cc(Cl)ccc3c2Cl)cc1`, with 5.72% (inactive). Then `COc1cc(OC)c(NC(C)C(=O)N2CCCC2)cc1Cl` (centres undefined), with 11.4% (inactive). Then `CN1C(=O)S/C(=C\c2ccccc2OCc2ccc(C(=O)O)cc2)C1=O`, with 18.7% (inactive).

In the case of `CCOc1c(Cl)cnn(-c2ccc(C)cc2)c1=O`, the inhibition was -0.82% (inactive). Then `COc1ccc(CCN=C(N)NS(=O)(=O)c2ccccc2)cc1OC`, with 0.37% (inactive); and `CCC(C(=O)Nc1ccncc1)c1ccccc1` (centres undefined), with 2.45% (inactive); and `O=C(c1ccco1)N1CCN(C(c2ccccc2Cl)c2nnnn2Cc2cccs2)CC1` (centres undefined), with 1.56% (inactive). The same measure for `Cc1c2cc(O)c(=O)cc-2oc2cc(O)c(O)cc12`: 24.7% (active) and 6.57% (inactive); for `CCOC(=O)c1ccc(-n2c(C)nc3ccccc3c2=O)cc1`: 3.03% (inactive). Turning to `COc1ccc(CNC(=O)c2ccccc2SC)cc1`, the inhibition was -2.23% (inactive). Then `CCOCCc1nnc(NC(=O)Cc2ccccc2)s1`, with 7.8% (inactive); and `CCOC(=O)COc1ccccc1/C=C\[N+](=O)[O-]`, with 11.9% (inactive); and `COCCNC(=O)c1cc2cc(Br)cc(Br)c2oc1=O`, with 2.6% (inactive). Consider `Cn1c(Cc2ccccc2)nnc1SCC(=O)NC1CCCCC1`, for which the inhibition was -1.27% (inactive).

Take `CN(Cc1c(O)ccc2c1oc(=O)c1ccccc12)C1CCCCC1`: the inhibition was 5.6% (inactive). Then `COc1cc(/C=N/NC(=O)Cc2c[nH]c3ccccc23)cc(OC)c1OC`, with 8.03% (inactive); and `CC(C)(C)NC(=O)NC(=O)COC(=O)CCCc1c[nH]c2ccccc12`, with 3.27% (inactive). The same measure for `CCO/N=C(/C)c1c(O)cc(C(C)(C)C)n(-c2ccccc2)c1=O`: 1.22% (inactive); for `CN(CC(=O)Nc1cccc2ccccc12)C(=O)/C=C/c1cccs1`: 16.9% (inactive). Then `NC(=O)C1CCCN(C(=S)Nc2ccccc2)C1` (centres undefined), with 0.97% (inactive); and `O=C(COc1ncnc2c(Cl)cc(Cl)cc12)N1CCN(S(=O)(=O)c2ccccc2)CC1`, with 5.95% (inactive); and `COc1ccc(C2OC(=O)CC2C(=O)NCc2ccc(Cl)cc2)cc1OC` (centres undefined), with -0.93% (inactive). As to `COC(=O)CSC1=C(C#N)C(c2ccccc2)CC(=O)N1` (centres undefined), the inhibition is 1.02% (inactive). Consider `O=C(NC(Cc1c[nH]c2ccccc12)C(=O)O)c1ccco1` (centres undefined), for which the inhibition is 27.5% (active). Then `C=CCn1c(CNc2ccc(C)cc2)nnc1SCC(=O)N/N=C/c1ccc(O)cc1`, with 14.4% (inactive); and `CCOC(=O)Cc1nnc(NC(=O)CSc2nnc3c4ccccc4n(C)c3n2)s1`, with 14% (inactive); and `Cc1nn(C(=O)c2cccnc2)c(C)c1Sc1ccccc1`, with 6.53% (inactive). The same measure for `Cc1ccc(C(=O)Nc2c(-c3cccs3)c(=O)c3ccccc3n2C)cc1`: 5.78% (inactive); for `Cc1cc([N+](=O)[O-])ccc1NC(=S)NC(=O)C(c1ccccc1)c1ccccc1`: 9.66% (inactive).

As for `COC(=O)c1sccc1NC(=O)CSCCc1ccccn1`, the inhibition was 4.36% (inactive). The same measure for `O=C1CN2C(=Nc3ccc(Br)cc3C2c2ccccc2)CCN1` (centres undefined): 3.13% (inactive); for `O=C(Nc1cccc(-c2nc3ccccc3o2)c1)c1cccnc1`: 8.84% (inactive); for `C/C(=N\NC(=O)COc1ccc(C(C)(C)C)cc1)c1ccc(OC(F)F)cc1`: 6.66% (inactive).

`O=C(O)CCN1C(=O)/C(=C/c2ccc(-c3nc4ccccc4s3)o2)SC1=S`: the inhibition is -3.38% (inactive).

Consider `CCc1cc(=O)oc2cc(C)cc(OCc3nn[nH]n3)c12`, for which the inhibition is 9.2% (inactive). With `CSc1nc(C)cc(C)c1C(N)=O`, the inhibition was 6.25% (inactive). The same measure for `CC(=O)Nc1ccccc1C(=O)C(=O)Nc1cccc(C(=O)NCc2ccc(C)cc2)c1`: 2.5% (inactive). Then `C=CCn1c(CNC(=O)c2ccccc2F)nnc1SCc1nc2ccccc2c(=O)[nH]1`, with 7.18% (inactive); and `CCOc1ccccc1Nc1nnc(SCC(=O)Nc2ccc3[nH]c(=O)[nH]c3c2)s1`, with 1.06% (inactive); and `CCCCCn1c(-c2ccco2)nc2nc3ccccc3nc21`, with 13% (inactive). `CCOC(=O)c1sc2nccc(N(C)C)c2c1N=CN(C)C`: the inhibition is 6.88% (inactive). The same measure for `COc1ccc(-c2cc(C(=O)NCc3ccccc3)no2)cc1OC`: -1.3% (inactive); for `CCOC(=O)N1CCN(c2cc(=O)n(-c3ccccc3Cl)c(=O)[nH]2)CC1`: -0.91% (inactive). The same measure for `COc1ccc(N=C2S/C(=C\c3ccc(OC(C)C(=O)O)c(OC)c3)C(=O)N2CCc2c[nH]c3ccccc23)cc1` (centres undefined): 31.6% (inactive); for `O=S(=O)(Nc1ccncc1Cl)c1cc(Cl)ccc1Cl`: 4.72% (inactive); for `COc1cccc(N2CC(C)Cn3c2nc2c3c(=O)n(CCN3CCOCC3)c(=O)n2C)c1` (centres undefined): 2.83% (inactive).

Take `Cc1ccc(N2NC(=O)/C(=C/c3ccc(-c4ccc(Cl)c(C(=O)O)c4)o3)C2=O)cc1`: the inhibition was 5.62% (inactive). In the case of `COc1ccc2cc3cc(C(=O)NC(C)C)oc3nc2c1`, the inhibition was 13.4% (inactive). For the compound `O=C(CCc1ccc(O)cc1)NNC(=S)NCCc1ccccc1`, the inhibition is -1.96% (inactive). As for `CCCC1=[N+](CC(=O)c2ccccc2)CCn2c(C)ccc21`, the inhibition was 8.08% (inactive).

With `Cc1ccc(C)c(-n2c(Cc3cccs3)n[nH]c2=S)c1`, the inhibition is -6.44% (inactive). On to `COc1ccc(NC(=O)C(C)N2C(=O)c3ccccc3C2=O)cc1S(=O)(=O)N1CCOCC1` (centres undefined), for which the inhibition was 9.37% (inactive). Then `CCOC(=O)c1cc(C(=O)c2ccccc2O)cn2c(=O)c3c(C)c(C)sc3nc12`, with 13.9% (inactive); and `COc1ccc(N2CCN(C(=O)CN3C(=O)C4CC=CCC4C3=O)CC2)cc1` (centres undefined), with -0.46% (inactive). The same measure for `CCOC(=O)c1sc2nc(C(C)C)c3c(c2c1N)CC(C)(C)OC3`: 22.1% (inactive); for `CC12CCCCC1c1ccccc1C(=NCC(=O)O)N2` (centres undefined): 2.45% (inactive). Then `Cc1cc(Oc2cc(N)cc([N+](=O)[O-])c2)ccc1Cl`, with 4.69% (inactive).

Regarding `Nc1cc(N)nc(SCc2cccnc2)n1`, the inhibition is -6.1% (inactive). For the compound `CCC(C)(C)C1CCc2c(sc(NC(=O)c3cccs3)c2C(N)=O)C1` (centres undefined), the inhibition is -0.66% (inactive). On to `CN1CCN(C(=O)c2cc(Cl)ccc2Cl)CC1`, for which the inhibition is 8.9% (inactive). The same measure for `O=C(N/N=C\c1ccc[nH]1)C1COc2ccccc2O1` (centres undefined): 9.36% (inactive); for `O=C(NCc1ccccc1)c1nc2ccccc2s1`: 1.19% (inactive).

Consider `CCCc1ccc(OCc2ccc(C(=O)O)o2)c(OC)c1`, for which the inhibition was 1.24% (inactive). Then `Cc1c(C)c2cc(Cl)c(O)c(CN3CCCCC3)c2oc1=O`, with 36% (inactive). The same measure for `Cc1c(CCC(=O)O)c(=O)oc2cc(O)ccc12`: 18.6% (inactive). Then `COc1cccc(OC)c1C(=O)N1CCN(c2c(Cc3ccccc3)c(C)nc3ncnn23)CC1`, with 7.55% (inactive); and `N#Cc1c(N)sc2c1CCCCCC2`, with 7.78% (inactive).

`O=[N+]([O-])c1ccc(-c2ccc(/C=N/O)o2)cc1`: the inhibition is 2.25% (inactive). As to `CCc1nnc(NS(=O)(=O)c2ccc(NC(=S)NC(=O)c3ccncc3)cc2)s1`, the inhibition was 4.45% (inactive). As to `Cc1c(CCC(=O)O)c(=O)oc2cc3oc4c(c3cc12)CCCC4`, the inhibition is 8.26% (inactive). The same measure for `Cc1cccc(OCCOCCSc2ncccn2)c1`: 11.6% (inactive). For `CCc1nnc(NC(=O)CSc2nnc(CNc3cccc(C)c3)n2-c2ccccc2)s1`, the inhibition was 0.64% (inactive). The same measure for `CCO[C@H]1OC(C(=O)N2CCOCC2)=C[C@@H](c2ccc(Br)cc2)[C@@H]1CCCO`: -2.33% (inactive).

As for `Cc1ccsc1/C=N/NC(=O)c1ccc(-n2cccc2)cc1`, the inhibition was -0.71% (inactive). Then `COc1ccc(C)cc1NC(=O)Cn1cnnn1`, with 2.9% (inactive); and `O=C(NC1CCN(C(=S)NCc2ccco2)CC1)C1CCCCC1`, with 6.27% (inactive). For the compound `CCN1C(=O)C2(C(C#N)=C(N)Oc3n[nH]c(-c4ccc(Cl)cc4)c32)c2ccccc21` (centres undefined), the inhibition is -0.38% (inactive). For the compound `CCc1ccc(S(=O)(=O)Nc2ccc(-c3nc4cccnc4s3)cc2)s1`, the inhibition was 27.2% (active). The same measure for `COc1ccc(OC)c(NC(=S)NCc2cccnc2)c1`: 4.71% (inactive); for `CCOc1cc(/C=N\NC(=O)c2ccc(C)nc2)cc([N+](=O)[O-])c1O`: 19.1% (inactive). Turning to `CC1=CN2C(=N)/C(=C/c3ccc(C)o3)C(=O)N=C2S1`, the inhibition was 20.6% (inactive).

Turning to `NC(=O)c1cc2c3ccccc3ccn2c1-c1ccccc1`, the inhibition was 0.96% (inactive).

In the case of `COc1cc(C(=O)Nc2ccc([N+](=O)[O-])cn2)cc(OC)c1OC`, the inhibition was 13.8% (inactive).

In the case of `COc1ccc(N(C)C(=S)Nc2ccc3nc(C)c(C)nc3c2)cc1`, the inhibition was 0.41% (inactive).
